Assay results published in PubChem BioAssay (NCI).
Compounds without any hit were thinned out: in the full panel of roughly 83,000, 20% have a hit.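 Cell lines were cultured in 96-well plates, exposed to a single compound concentration, and assessed for percent growth 48 hours later.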 A number with no mark means an inactive call. The source made the active and inactive calls. Rule for the calls: active = growth percent below 10; inactive = the rest.

Columns and labels:
Test in all cases: NCI-60 one-dose screen, 48 h (100 = growth as untreated, 0 = no growth, -100 = all killed)
Settings in all cases: 10 µM unless noted
NCI-H23 lung = test system: NCI-H23 lung
NCI-H226 lung = test system: NCI-H226 lung
NCI-H322M lung = test system: NCI-H322M lung
HOP-62 NSCLC = test system: HOP-62 NSCLC
NCI-H460 lung = test system: NCI-H460 lung
HOP-92 NSCLC = test system: HOP-92 NSCLC
NCI-H522 lung = test system: NCI-H522 lung
A549/ATCC NSCLC = test system: A549/ATCC NSCLC
786-0 renal = test system: 786-0 renal
COLO 205 colon = test system: COLO 205 colon

Row | Compound | growth (NCI-H23 lung) | growth (NCI-H226 lung) | growth (NCI-H322M lung) | growth (HOP-62 NSCLC) | growth (NCI-H460 lung) | growth (HOP-92 NSCLC) | growth (NCI-H522 lung) | growth (A549/ATCC NSCLC) | growth (786-0 renal) | growth (COLO 205 colon)
1 | Fc1cccc(-c2nc(-c3c[nH]c4ncccc34)cs2)c1 | 64.2% [100 µM] | 53.1% [100 µM] | 59.1% [100 µM] | 48.9% [100 µM] | 40.5% [100 µM] | 38.3% [100 µM] | 81.5% [100 µM] | 33.9% [100 µM] | 62.3% [100 µM] | 76.9% [100 µM]
2 | O=C(Nc1cc(Cl)ccc1O)c1ccccc1Nc1ccnc(C(F)(F)F)c1 | -5.07% (active) | 50.9% | 30.9% | 16.6% | 2.15% (active) | 49.1% | -6.22% (active) | 19.7% | 57.9% | 79.6%
3 | CCOC(=O)NCCCC(=O)NCCc1ccccc1 | 98.9% | 96.3% | 106% | 108% | 110% | 111% | 106% | 107% | 105% | 114%
4 | CCN(CC)CCOc1ccc(Nc2ncc3cc(-c4c(Cl)cccc4Cl)c(=O)n(CCOC)c3n2)cc1 | -9.78% (active) | 28% | 17.5% | 6.51% (active) | 3.65% (active) | -18.7% (active) | -28.5% (active) | 0.456% (active) | 5.35% (active) | -40% (active)
5 | c1csc(-c2cn3nc(-c4c[nH]c5ccccc45)sc3n2)c1 | 36.9% | 72.4% | 25% | 27% | 11.2% | 38.3% | -6.13% (active) | 35% | 42.2% | 5.46% (active)
6 | COc1cc(/C=N/NC(=O)c2ccc(-n3cc(-c4ccccc4)nn3)cc2)cc(OC)c1OC | 59.1% | 32.5% | 60.6% | 71.7% | 41.5% | 86.9% | 68.3% | 81.2% | 93.8% | 56.7%
7 | Cc1ccc(-c2nc(SCC(=O)N3CCN(c4cc5c(cc4F)c(=O)c(C(=O)O)cn5C4CC4)CC3)nc(Cl)c2C#N)cc1 | 100% | 104% | 101% | 90.4% | 103% | 112% | 93.8% | 107% | 97.8% | 108%
8 | Clc1ccc(-c2nc(C(Cl)Cl)nc3cc(-c4ccccc4)nn23)cc1 | -3.66% (active) | 84.6% | -50.5% (active) | 14.6% | -54.6% (active) | 49.4% | 22.6% | -12.7% (active) | 79.9% | -8.35% (active)
9 | COc1cc([C@@H](CCO)C[C@H](C)c2ccc3ccccc3c2)cc(OC)c1OC | 54.6% | 56.4% | 46.7% | 40.6% | 17.3% | 30.8% | -7.95% (active) | 46.8% | 28% | 16.1%
10 | O=C(O)c1cn(C2CC2)c2cc(N3CCN(C(=O)N4CCOCC4)CC3)c(F)cc2c1=O | 99.5% | 99.3% | 104% | 106% | 115% | 95.5% | 89.9% | 108% | 99.8% | 110%
11 | CN(C)CCCn1c2c(c3ccncc3c1=O)C(=O)c1ccccc1-2 | -23.1% (active) | -53.1% (active) | 21.2% | -11.4% (active) | -9.77% (active) | -18.1% (active) | -22.5% (active) | 30.2% | 5.98% (active) | 10.6%
12 | CC[C@H](Nc1nc(N)nc(C)c1C#N)c1nc2cccc(CN(C)c3ncc(C(=O)NO)cn3)c2c(=O)n1-c1ccccc1 | 11.6% | 24.3% | 5.95% (active) | 11.4% | 10.8% | -28.3% (active) | -45.2% (active) | 27.4% | 11.9% | -55.8% (active)
13 | N#CC1=C(N)Oc2c(sc3c(F)cccc23)C1c1ccc([N+](=O)[O-])cc1 (stereo not given) | -4.82% (active) | 3.23% (active) | -24.2% (active) | -33.4% (active) | -26.8% (active) | -47.5% (active) | -26.3% (active) | 4.46% (active) | -18.6% (active) | -41.7% (active)
14 | O=C1c2cccnc2C(=O)c2c1c(C(=O)OCCc1ccccn1)c1ccccn21 | -55.8% (active) | -50.1% (active) | -53.3% (active) | -79% (active) | -71% (active) | 15.1% | -50.4% (active) | -65.9% (active) | -63.2% (active) | -62.3% (active)
15 | O=C(Nc1cccnc1Nc1ccccc1)c1cn(Cc2cccc(Oc3ccccc3)c2)nn1 | 68.3% | 64.7% | 71.8% | 78.6% | 42.6% | 71.2% | 61.3% | 57.9% | 56.7% | 107%
16 | N#Cc1c(-c2ccccc2)cc(-c2ccccc2)n(CCCCC(=O)NO)c1=O | 25.8% | 9.98% (active) | 92.2% | 21.1% | 73% | 15.7% | 19.3% | 41.7% | 7% (active) | 43.3%
17 | Oc1ccc(-c2nc3ccc4[nH]ncc4c3c3c2CCCC3)c(F)c1 | 29.5% | 56.4% | 37.8% | 35.7% | 29% | 68.9% | -4.04% (active) | 15.7% | 29.4% | 77.4%
18 | CCOC(=O)/C=C1\S/C(=N\Nc2cc(=O)[nH]c3ccc(Br)cc23)N(c2ccccc2)C1=O | 88.1% | 84.1% | 90.5% | 91.2% | 95.9% | 81.5% | 31.4% | 103% | 86% | 46.6%
19 | CCOC(=O)C(CCN(C)C)c1ccccc1 (stereo not given) | 94.4% | 90.3% | 91.9% | 88.8% | 105% | 78.8% | 84.5% | 91.8% | 98.1% | 116%
20 | O=C(Cn1nc(-c2cccc3ccccc23)ccc1=O)NCc1cccc(Cl)c1 | 45.2% [50 µM] | 38.2% [50 µM] | 70.4% [50 µM] | 72.2% [50 µM] | 32.2% [50 µM] | 26.3% [50 µM] | 17.1% [50 µM] | 28.5% [50 µM] | 37.7% [50 µM] | 37.3% [50 µM]
21 | O=C(O)c1cn(C2CC2)c2cc(N3CCN(C(=O)N/N=C/c4cccc5ccccc45)CC3)c(F)cc2c1=O | 93.9% | 94.3% | 101% | 95.2% | 106% | 97.2% | 81% | 106% | 71.7% | 114%
22 | COc1ccc(C(O)c2cc3c(N)c(C(=O)Nc4cccc5ccccc45)sc3nc2C)cc1 (stereo not given) | 23.3% | 18.6% | 39.1% | 25.6% | -20.2% (active) | 51% | 0% (active) | 11.6% | 16.2% | -34.3% (active)
23 | Nc1cc(Br)cc2c1[nH]c(=O)c1ccccc12 | 83.4% | 91.9% | 109% | 102% | 93.4% | 77.6% | 98.1% | 91.7% | 101% | 106%
24 | CCOC(=O)C1=C(CCl)N(C)C(=O)NC1c1ccc2c(c1)OCO2 (stereo not given) | 70.7% | 77% | 85% | 74.7% | 72.1% | 53.9% | 32.7% | 87.5% | 53.9% | 69.1%
